Data as given in PubChem BioAssay.
A number with no mark means an inactive call. Activity calls are given as the source filed them.

Assay: plasmodial surface anion channel blockers, osmotic lysis – cell-based, P. falciparum Indochina, OD700, 1 h, primary screen (AID 1154)
Settings: P. falciparum Indochina infected RBC osmotic lysis, higher = more signal, called active from +8 up or from −8 down

**Q.** With `COc1ccc(CCNC(=O)[C@@H]2c3ccccc3C(=O)N(Cc3ccccc3Cl)[C@H]2c2ccc(CO)cc2)cc1` as the compound, how does the z-score read?
**A.** 3.59

**Q.** For `CCCCN1CC=CC23O[C@@H]4C=CCCOC(=O)C4[C@H]2C(=O)N(CCCCCCO)[C@@H]3C1=O` (stereo partly drawn), which z-score is on record?
**A.** 0.371

**Q.** Which z-score does the source give for `CCOC(=O)C[C@H]1[C@H](OC(=O)c2ccc(C(=O)c3ccccc3)cc2)[C@@H](NC(=O)c2ccccc2)c2cc(OCCCO)ccc2N1C(=O)c1ccc2ccccc2n1` here?
**A.** 2.66

**Q.** With `C=CCOC(=O)[C@H]1[C@@H]2C(=O)O[C@@H](c3ccccc3)[C@@H](c3ccccc3)N2[C@@H](c2ccc(OCCOC(=O)[C@H]3C[C@H]4C(=O)N[C@@H](CCCC[N+](C)(C)C)C(=O)N4[C@H]3c3ccc(O)cc3)cc2)[C@]12C(=O)Nc1ccc(I)cc12` as the compound, how does the z-score read?
**A.** 3.9

**Q.** Which z-score does the source give for `CC(CO)N1C(=O)[C@@H]2C3C(=O)OCCC/C=C\[C@H]3OC23C=CCN(C(C)(C)C)C(=O)[C@@H]13` (stereo partly drawn) here?
**A.** 0.943

**Q.** With `CC1CC/C=C\[C@H]2OC34C=CCN(C(C)(C)C)C(=O)[C@H]3N(C(C)CO)C(=O)[C@@H]4C2C(=O)O1` (stereo partly drawn) as the compound, how does the z-score read?
**A.** 1.42

**Q.** Which z-score does the source give for `COc1ccc(C#Cc2ccc3c(c2)[C@]2(C(=O)N3)[C@H](C(=O)Nc3nc4ccccc4s3)[C@H]3C(=O)O[C@H](c4ccccc4)[C@H](c4ccccc4)N3[C@@H]2c2ccc(O)cc2)cc1` here?
**A.** -0.383

**Q.** With `C=CCC(OC(C)=O)[C@@H]1[C@@H](N(Cc2ccc(-c3ccccc3)cc2)C(=O)Cc2ccc(OC)cc2)c2cc(OCCCO)ccc2N1C(=O)Cc1ccc2ccccc2c1` (stereo partly drawn) as the compound, how does the z-score read?
**A.** 0.747

**Q.** With `CN1C(=O)C2C=CC(C(O)C#Cc3ccccc3)N(N3CCCCC3)C2C1=O` (stereo not drawn) as the compound, how does the z-score read?
**A.** 1.24

**Q.** Which z-score does the source give for `C=CC(=C)[C@H]1Oc2ccccc2S(=O)(=O)N2CCC[C@@H]12` here?
**A.** 4.63

**Q.** With `C=CCC(OC(C)=O)[C@@H]1[C@@H](N(Cc2ccc(-c3cccc(C(F)(F)F)c3)o2)C(=O)c2ccc(C)cc2)c2cc(OCCCO)ccc2N1C(=O)Cc1ccc2ccccc2c1` (stereo partly drawn) as the compound, how does the z-score read?
**A.** 1.05

**Q.** With `COCCOC(=O)N1C(=O)[C@@]2(c3cc(C#CCC(C(=O)OC)C(=O)OC)ccc31)[C@H](C(=O)N1CCN(c3ncccn3)CC1)[C@H]1C(=O)O[C@H](c3ccccc3)[C@H](c3ccccc3)N1[C@@H]2c1ccccc1OCCO` as the compound, how does the z-score read?
**A.** 3.14

**Q.** With `CC(C)=CCCC(C)=CC(O)C1C=CC2C(=O)N(C)C(=O)C2N1Nc1ccccc1` (stereo not drawn) as the compound, how does the z-score read?
**A.** 7.27

Assay: plasmodial surface anion channel blockers, osmotic lysis – cell-based, P. falciparum Indochina, OD700, 2 h, primary screen (AID 1155);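 note: lysis reports solute entry through the parasite surface anion channel PSAC; channel blockers reduce lysis of infected cells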
Settings: P. falciparum Indochina infected erythrocytes, higher = more signal, called active from +8 up or from −8 down

**Q.** Which z-score does the source give for `C=CCN1C(=O)[C@@]2(Cc3ccccc31)N=C(c1ccc(OCCCO)cc1)O[C@H]2c1ccccc1` here?
**A.** 3.47

**Q.** For `[N-]=[N+]=Nc1ccccc1[C@@H]1OC(c2ccc(OCCCO)cc2)=N[C@]1(CCS(=O)(=O)c1ccccc1)C(N)=O`, which z-score is on record?
**A.** 26.1 (active)

**Q.** Which z-score does the source give for `CN(C)C(=O)[C@@]1(CCS(=O)(=O)c2ccccc2)COC(c2ccc(OCCCO)cc2)=N1` here?
**A.** 8.3 (active)

**Q.** With `CCOC(=O)C[C@H]1[C@H](OC(=O)c2cc3ccccc3oc2=O)[C@@H](NC(=O)c2ccccc2)c2cc(OCCCO)ccc2N1C(=O)c1ccc2ccccc2n1` as the compound, how does the z-score read?
**A.** 1.33

**Q.** With `C=CCOC(=O)[C@H]1[C@@H]2C(=O)O[C@@H](c3ccccc3)[C@@H](c3ccccc3)N2[C@@H](c2ccc(OCCOC(=O)[C@H]3C[C@H]4C(=O)N[C@@H](CCCCNC(C)=O)C(=O)N4[C@H]3c3cccc(OCCO)c3)cc2)[C@]12C(=O)Nc1ccccc12` as the compound, how does the z-score read?
**A.** 1.52

**Q.** With `CC(C)C(CO)N1C(=O)[C@@H]2C3C(=O)OCCC/C=C\[C@H]3OC23C=CCN(CCN2CCOCC2)C(=O)[C@@H]13` (stereo partly drawn) as the compound, how does the z-score read?
**A.** 0.179

**Q.** With `O=C(NCCN1CCOCC1)C1N=C(c2ccc(OCCCO)cc2)N(c2ccccc2)O1` (stereo not drawn) as the compound, how does the z-score read?
**A.** 0.287

**Q.** For `COC(=O)[C@@]1(Cc2ccccc2)[C@H]2c3cc(C(=O)N4CCCC4)n(Cc4ccc(S(C)(=O)=O)cc4)c3C[C@H]2CN1C(=O)c1ccccc1`, which z-score is on record?
**A.** 0.238

**Q.** For `O=C1[C@@]23C=C(Br)[C@H](C[C@@H]2CCOC3)[C@@]12CO2`, which z-score is on record?
**A.** -0.261

**Q.** For `O=C(c1ccccc1)N1C(=O)[C@]2(COC(c3ccc(OCCCO)cc3)=N2)Cc2ccccc21`, which z-score is on record?
**A.** 17.8 (active)

**Q.** For `Cc1nc2cc(Br)ccc2c(=O)o1`, which z-score is on record?
**A.** 0.0276

**Q.** With `CCCCC(CC)C(O)C1C=CC2C(=O)N(Cc3ccccc3)C(=O)C2N1n1cnnc1` (stereo not drawn) as the compound, how does the z-score read?
**A.** 0.0653

**Q.** Which z-score does the source give for `CC(C)C(O)C1C=CC2C(=O)NC(=O)C2N1Nc1ccc(Cl)cc1Cl` (stereo not drawn) here?
**A.** 0.648

**Q.** Which z-score does the source give for `COCCOC(=O)N1C(=O)[C@@]2(c3ccccc31)[C@H](c1ccc(O)cc1)N1[C@H](c3ccccc3)[C@H](c3ccccc3)OC(=O)[C@H]1[C@@H]2C(=O)Nc1nc2ccccc2s1` here?
**A.** 1.1

**Q.** With `CC(C)C(=C=CC[C@@H](O)c1ccc(OCCO)cc1)C[C@@H](O)COCc1ccccc1` as the compound, how does the z-score read?
**A.** -0.15

**Q.** For `O=C1C2C=CC(C(O)Cc3ccccc3)N(n3cnnc3)C2C(=O)N1Cc1ccccc1` (stereo not drawn), which z-score is on record?
**A.** 1.06

**Q.** Which z-score does the source give for `COCCOC(=O)N1C(=O)[C@@]2(c3cc(C#Cc4ccc(OC)cc4)ccc31)[C@H](c1ccc(O)cc1)N1[C@H](c3ccccc3)[C@H](c3ccccc3)OC(=O)[C@H]1[C@@H]2C(=O)N1CCc2cc(OC)c(OC)cc2C1` here?
**A.** 1.19

**Q.** For `COc1cc2c(cc1O)C(C1CC1)N(Cc1sc3ccccc3c1Cl)CC2` (stereo not drawn), which z-score is on record?
**A.** 3.41

**Q.** Which z-score does the source give for `CC(C)C(=C=CC[C@H](O)c1ccc(OCCO)cc1)CCO` here?
**A.** 1.99

**Q.** Which z-score does the source give for `CC(=O)NCCCC[C@@H]1NC(=O)[C@@H]2C[C@H](C(=O)NCCCCCNC(=O)CS)[C@H](c3cccc(OCCO)c3)N2C1=O` here?
**A.** -0.202

**Q.** Which z-score does the source give for `NC(=O)NCC#Cc1ccc2c(c1)[C@]1(C(=O)N2)[C@H](c2ccc(O)cc2)N2[C@H](c3ccccc3)[C@H](c3ccccc3)OC(=O)[C@H]2[C@@H]1C(=O)O` here?
**A.** 0.179

**Q.** For `COc1cc(Br)cc(C(O)C2C=CC3C(=O)N(C)C(=O)C3N2N2CCCCC2)c1OC` (stereo not drawn), which z-score is on record?
**A.** 1.27

**Q.** Which z-score does the source give for `COc1ccc(CCNC(=O)[C@@H]2c3ccccc3C(=O)N(Cc3ccccc3Cl)[C@H]2c2ccc(CO)cc2)cc1` here?
**A.** 0.474

**Q.** Which z-score does the source give for `CCCCN1CC=CC23O[C@@H]4C=CCCOC(=O)C4[C@H]2C(=O)N(CCCCCCO)[C@@H]3C1=O` (stereo partly drawn) here?
**A.** 0.491

**Q.** With `CCOC(=O)C[C@H]1[C@H](OC(=O)c2ccc(C(=O)c3ccccc3)cc2)[C@@H](NC(=O)c2ccccc2)c2cc(OCCCO)ccc2N1C(=O)c1ccc2ccccc2n1` as the compound, how does the z-score read?
**A.** 0.748

**Q.** Which z-score does the source give for `C=CCOC(=O)[C@H]1[C@@H]2C(=O)O[C@@H](c3ccccc3)[C@@H](c3ccccc3)N2[C@@H](c2ccc(OCCOC(=O)[C@H]3C[C@H]4C(=O)N[C@@H](CCCC[N+](C)(C)C)C(=O)N4[C@H]3c3ccc(O)cc3)cc2)[C@]12C(=O)Nc1ccc(I)cc12` here?
**A.** 1.69

**Q.** For `CC(CO)N1C(=O)[C@@H]2C3C(=O)OCCC/C=C\[C@H]3OC23C=CCN(C(C)(C)C)C(=O)[C@@H]13` (stereo partly drawn), which z-score is on record?
**A.** 0.752

**Q.** For `CC1CC/C=C\[C@H]2OC34C=CCN(C(C)(C)C)C(=O)[C@H]3N(C(C)CO)C(=O)[C@@H]4C2C(=O)O1` (stereo partly drawn), which z-score is on record?
**A.** 0.576

**Q.** For `COc1ccc(C#Cc2ccc3c(c2)[C@]2(C(=O)N3)[C@H](C(=O)Nc3nc4ccccc4s3)[C@H]3C(=O)O[C@H](c4ccccc4)[C@H](c4ccccc4)N3[C@@H]2c2ccc(O)cc2)cc1`, which z-score is on record?
**A.** 0.53

**Q.** With `C=CCC(OC(C)=O)[C@@H]1[C@@H](N(Cc2ccc(-c3ccccc3)cc2)C(=O)Cc2ccc(OC)cc2)c2cc(OCCCO)ccc2N1C(=O)Cc1ccc2ccccc2c1` (stereo partly drawn) as the compound, how does the z-score read?
**A.** 0.314

**Q.** For `CN1C(=O)C2C=CC(C(O)C#Cc3ccccc3)N(N3CCCCC3)C2C1=O` (stereo not drawn), which z-score is on record?
**A.** 1.09

**Q.** For `C=CC(=C)[C@H]1Oc2ccccc2S(=O)(=O)N2CCC[C@@H]12`, which z-score is on record?
**A.** 0.751

**Q.** Which z-score does the source give for `C=CCC(OC(C)=O)[C@@H]1[C@@H](N(Cc2ccc(-c3cccc(C(F)(F)F)c3)o2)C(=O)c2ccc(C)cc2)c2cc(OCCCO)ccc2N1C(=O)Cc1ccc2ccccc2c1` (stereo partly drawn) here?
**A.** 0.172

**Q.** Which z-score does the source give for `COCCOC(=O)N1C(=O)[C@@]2(c3cc(C#CCC(C(=O)OC)C(=O)OC)ccc31)[C@H](C(=O)N1CCN(c3ncccn3)CC1)[C@H]1C(=O)O[C@H](c3ccccc3)[C@H](c3ccccc3)N1[C@@H]2c1ccccc1OCCO` here?
**A.** 1.55

**Q.** For `CC(C)=CCCC(C)=CC(O)C1C=CC2C(=O)N(C)C(=O)C2N1Nc1ccccc1` (stereo not drawn), which z-score is on record?
**A.** 2.86
